Results on five compounds are retold here after PubChem BioAssay.

What is called inhibition is the change of the read-out against control, counted positive when it falls.

The nature of assay [1]: yeast TOR pathway RPL19A-GFP modulators, primary screen, cell-based, S. cerevisiae, multiplex flow cytometry (AID 1862; in the data active = percent of DMSO control GFP below about 86%;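 also: lower values mimic rapamycin by blocking the RPL19A rise seen in DMSO cells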). The note with it: S. cerevisiae RPL19A-GFP strain, flow cytometry fluorescence, 3 h; at 10 µM; stronger effect = lower value. (In general: A flow cytometer gives signals particle by particle.)
Assay [2] is described as follows: modulators of CIT2-GFP expression in yeast, primary screen, S. cerevisiae, GFP fusion, multiplex flow cytometry (AID 1870;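 active = percent response above a set limit, the screen-wide mean plus 3 SD, cut at about 130% in these data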;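 also: barcoded CIT2-GFP strain pooled with four other GFP strains with rapamycin as positive control; median GFP fluorescence per well over plate mean of DMSO wells so 100% = DMSO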). The following applies: 3 h, at 10 µM, stronger effect = higher value.
Assay [3] can be described thus: modulators of LAP4-GFP expression in yeast, primary screen, S. cerevisiae, multiplex flow cytometry (AID 1873;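 active = GFP signal, as percent of the solvent control, above the screen mean plus 3 SD, about 149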). The note with it: 3 h, at 10 µM, stronger effect = higher value.
Assay [4] in a line: modulators of AGP1-GFP expression in yeast TOR pathway, primary screen, cell-based, multiplex flow cytometry, S. cerevisiae (AID 1887;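 active = GFP signal above the screen-wide mean plus 3 SD, that is over about 124.5% of the solvent control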;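 also: AGP1-GFP fusion strain of S. cerevisiae within a five-strain barcoded multiplex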). The following applies: 3 h, at 10 µM, stronger effect = higher value.
Assay [5] is described as follows: inhibitors of CD8+ T cell-vesicle binding, pilot screen, LFA-1/ICAM-1 modulator project, MLPCN validation set, flow cytometry (AID 2523;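 active = response below a set limit, under 55% cells CD8-positive and vesicle-bound, and CD8 cells' 90th-percentile brightness under 279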;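 as to vesicle binding response: mean PE anti-B7-1 fluorescence of CD8+ cells relative to row control; 100% = QL9-loaded vesicles with DMSO vehicle in the same plate row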). The note with it: 2C mouse CD8+ T cells, at 7 µM, stronger effect = lower value; double positive events: measured here: CD8+/vesicle+ event percentage.
The target in assay [6] is Integrin beta-1 (Homo sapiens) + Integrin alpha-4 (Homo sapiens) (UniProt P13612+P05556). Description: inhibition of HUTS-21 binding to VLA-4, pilot screen, VLA-4 allosteric modulator project, U937 cells, HUTS-21 mAb, flow cytometry, validation set (AID 2674;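 active = inhibition above 50%, about 3 SD of the validation set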;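 also: antibody binding induced by the VLA-4 ligand LDV present at three times its Kd; 0% = LDV ligand with antibody and no compound and 100% = antibody without LDV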). The following applies: HUTS-21 LIBS mAb binding, at 6.7 µM, stronger effect = higher value, binding induced by LDV ligand.
Integrin beta-1 (Homo sapiens) + Integrin alpha-4 (Homo sapiens), sequence (P05556 whole entry, looked up): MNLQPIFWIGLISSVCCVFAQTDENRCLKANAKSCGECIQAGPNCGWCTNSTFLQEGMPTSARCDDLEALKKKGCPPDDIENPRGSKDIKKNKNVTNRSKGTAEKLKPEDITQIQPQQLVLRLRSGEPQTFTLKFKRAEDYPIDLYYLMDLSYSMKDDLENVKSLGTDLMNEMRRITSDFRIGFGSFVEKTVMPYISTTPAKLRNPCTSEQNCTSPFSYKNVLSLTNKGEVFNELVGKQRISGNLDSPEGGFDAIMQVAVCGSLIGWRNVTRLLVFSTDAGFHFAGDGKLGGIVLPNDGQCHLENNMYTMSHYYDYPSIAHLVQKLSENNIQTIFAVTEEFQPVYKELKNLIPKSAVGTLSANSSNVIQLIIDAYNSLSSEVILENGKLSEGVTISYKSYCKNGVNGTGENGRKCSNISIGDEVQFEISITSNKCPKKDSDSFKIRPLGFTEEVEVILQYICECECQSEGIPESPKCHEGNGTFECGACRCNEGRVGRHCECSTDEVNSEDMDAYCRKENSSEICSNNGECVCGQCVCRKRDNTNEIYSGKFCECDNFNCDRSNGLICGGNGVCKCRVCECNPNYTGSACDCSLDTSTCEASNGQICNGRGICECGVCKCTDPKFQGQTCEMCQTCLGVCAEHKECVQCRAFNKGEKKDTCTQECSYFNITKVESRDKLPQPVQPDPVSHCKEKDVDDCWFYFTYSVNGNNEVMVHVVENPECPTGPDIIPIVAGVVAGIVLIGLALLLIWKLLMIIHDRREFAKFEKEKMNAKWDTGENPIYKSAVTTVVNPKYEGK
Integrin beta-1 (Homo sapiens) + Integrin alpha-4 (Homo sapiens), sequence (P13612 whole entry, looked up): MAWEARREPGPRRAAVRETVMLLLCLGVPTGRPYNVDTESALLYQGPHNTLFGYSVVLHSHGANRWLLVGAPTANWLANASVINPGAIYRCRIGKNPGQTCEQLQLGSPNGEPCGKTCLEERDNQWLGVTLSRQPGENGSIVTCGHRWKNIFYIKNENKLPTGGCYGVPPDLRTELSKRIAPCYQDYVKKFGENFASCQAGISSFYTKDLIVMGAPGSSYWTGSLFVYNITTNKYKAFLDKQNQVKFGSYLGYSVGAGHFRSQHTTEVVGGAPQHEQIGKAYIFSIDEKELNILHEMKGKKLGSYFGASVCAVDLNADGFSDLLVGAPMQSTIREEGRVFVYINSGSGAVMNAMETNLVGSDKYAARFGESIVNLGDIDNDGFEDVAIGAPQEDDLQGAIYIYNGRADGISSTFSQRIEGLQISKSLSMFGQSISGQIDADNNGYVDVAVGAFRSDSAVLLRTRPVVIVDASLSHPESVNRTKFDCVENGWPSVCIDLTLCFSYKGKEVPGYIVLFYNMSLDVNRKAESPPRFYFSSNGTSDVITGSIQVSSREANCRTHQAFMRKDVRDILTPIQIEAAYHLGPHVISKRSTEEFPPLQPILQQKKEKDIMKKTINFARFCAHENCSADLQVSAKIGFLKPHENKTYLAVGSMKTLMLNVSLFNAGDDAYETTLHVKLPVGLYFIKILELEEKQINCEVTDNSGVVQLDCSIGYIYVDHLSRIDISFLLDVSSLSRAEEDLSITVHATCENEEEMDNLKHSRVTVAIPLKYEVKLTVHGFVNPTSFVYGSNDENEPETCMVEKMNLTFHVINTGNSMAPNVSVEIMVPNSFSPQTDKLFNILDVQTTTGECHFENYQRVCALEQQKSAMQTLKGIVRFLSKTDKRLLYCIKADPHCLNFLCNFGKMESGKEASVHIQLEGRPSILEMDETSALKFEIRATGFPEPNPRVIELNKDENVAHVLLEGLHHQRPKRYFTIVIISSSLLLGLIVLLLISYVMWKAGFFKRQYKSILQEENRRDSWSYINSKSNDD
Assay [7] in a line: superoxide lowering in aged yeast cells, pilot screen, validation compound set (AID 2706;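 active = superoxide response below 65% of plate, a cut near 3 SD across the whole screen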;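 also: yeast exposed to compound for one week at 30 degrees C before staining; 100% = mean of all compound wells on the same plate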). The note with it: S. cerevisiae aging, superoxide DHE fluorescence; at 10 µM, stronger effect = lower value.
Assay [8] has as its target Beta-adrenergic receptor kinase 1 (Homo sapiens) (UniProt P25098). Description: GRK2 binders displacing RNA aptamer, biochemical, validation, human GRK2, bead flow cytometry (AID 488806;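 active = aptamer binding inhibition above 30%, about 3 SD of noise from non-fluorescent compounds; inactive = inhibition at or below 30%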). The following applies: bead-bound GRK2, FAM-aptamer displacement, at 10 µM, stronger effect = higher value.
The target in assay [9] is Beta-2 adrenergic receptor (Homo sapiens) (UniProt P07550). Description: beta2AR agonists driving receptor internalization, pilot screen, cell-based, FAP fluorogen, flow cytometry, validation set (AID 504459;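 active = percent response above 42, roughly 3 SD of non-fluorescent test compounds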;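 also: agonist-driven loss of surface beta2AR via internalization measured by FAP dye flow cytometry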). The following applies: Am2.2-beta2AR cells, FAP surface receptor flow cytometry; at 10 µM; stronger effect = higher value.
Beta-2 adrenergic receptor (Homo sapiens), sequence (P07550 whole entry, looked up): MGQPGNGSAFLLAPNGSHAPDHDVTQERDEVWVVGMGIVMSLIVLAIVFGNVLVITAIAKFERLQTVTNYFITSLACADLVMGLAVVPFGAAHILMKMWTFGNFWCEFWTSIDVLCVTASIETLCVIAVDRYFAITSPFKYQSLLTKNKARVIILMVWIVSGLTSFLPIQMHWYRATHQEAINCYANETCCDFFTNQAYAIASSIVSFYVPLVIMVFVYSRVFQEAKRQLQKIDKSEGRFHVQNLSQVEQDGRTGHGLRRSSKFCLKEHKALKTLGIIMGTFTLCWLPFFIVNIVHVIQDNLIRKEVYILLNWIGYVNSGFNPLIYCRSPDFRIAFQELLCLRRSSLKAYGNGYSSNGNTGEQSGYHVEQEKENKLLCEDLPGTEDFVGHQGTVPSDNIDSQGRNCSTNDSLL
Assay [10] has as its target AP-2 complex subunit beta (Homo sapiens) (UniProt P63010). Description: inhibitors of arrestin peptide binding to AP2, pilot screen, biochemical, validation set, GST-AP2 beads, flow cytometry (AID 504541;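 active = inhibition above 54%, about 3 SD of non-fluorescent compounds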;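 also: AP2 carries R879A mutation and is captured from E. coli lysate; bead-bound FITC arrestin peptide fluorescence measuring arrestin peptide binding to AP2; 0% = DMSO wells and 100% = excess unlabeled arrestin peptide control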). The note with it: FITC arrestin peptide, at 10 µM, stronger effect = higher value, AP2 beta2 appendage fragment, R879A mutant.
Assay [11] is described as follows: yeast V-ATPase proton transport modulators, S. cerevisiae, pHLuorin, HTS validation (AID 504600; in the data active = response above about 15%;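 also: plate controls were DMSO for no effect and reference compound for full effect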). The note with it: S. cerevisiae pHLuorin cytosolic pH, at 10 µM, stronger effect = higher value.
The test system of assay [12] is anti-desmoglein-3 scFv antibody binding to human DSG3. Description: inhibitors of anti-DSG3 scFv binding to DSG3, pilot screen, biochemical, validation compound set, bead-based, flow cytometry (AID 588368;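 active = binding below the plate cutoff, the plate median minus 3 SD, with a reading above zero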;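 also: signal is the median channel fluorescence of bead-bound GFP antibody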). The following applies: Protein G beads, DSG3-Fc, scFv-GFP binding, at 10 µM, stronger effect = lower value.
A short description of assay [13]: inhibitors of fungal efflux pumps CDR1, CDR2, MDR1, pilot screen, validation compound set, multiplex, phenotypic (AID 588506;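 active = efflux inhibition above 0.42, the validation set average plus 4 SD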;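 also: Nile Red retained in cells so higher fluorescence means more efflux inhibition; 0 = negative control wells and 1 = enniatin B 25 µM full block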). The following applies: S. cerevisiae pump-expressing triplex, Nile Red efflux flow cytometry; at 10 µM; stronger effect = higher value; the pumps come from Candida albicans.
For assay [14], the target named is ATP-binding cassette sub-family B member 6 (Homo sapiens) (UniProt Q9NP58). As to the kind of experiment: ABCB6 transporter inhibitors, pilot screen, K562-ABCB6 cells, flow cytometry, validation set (AID 588550).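 Also: 0% = DMSO wells and 100% = benzethonium chloride 70 µM positive control.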 The following applies: K562-ABCB6 porphyrin accumulation, 1 h, at 10 µM, stronger effect = higher value.
ATP-binding cassette sub-family B member 6 (Homo sapiens), sequence (Q9NP58 whole entry, looked up): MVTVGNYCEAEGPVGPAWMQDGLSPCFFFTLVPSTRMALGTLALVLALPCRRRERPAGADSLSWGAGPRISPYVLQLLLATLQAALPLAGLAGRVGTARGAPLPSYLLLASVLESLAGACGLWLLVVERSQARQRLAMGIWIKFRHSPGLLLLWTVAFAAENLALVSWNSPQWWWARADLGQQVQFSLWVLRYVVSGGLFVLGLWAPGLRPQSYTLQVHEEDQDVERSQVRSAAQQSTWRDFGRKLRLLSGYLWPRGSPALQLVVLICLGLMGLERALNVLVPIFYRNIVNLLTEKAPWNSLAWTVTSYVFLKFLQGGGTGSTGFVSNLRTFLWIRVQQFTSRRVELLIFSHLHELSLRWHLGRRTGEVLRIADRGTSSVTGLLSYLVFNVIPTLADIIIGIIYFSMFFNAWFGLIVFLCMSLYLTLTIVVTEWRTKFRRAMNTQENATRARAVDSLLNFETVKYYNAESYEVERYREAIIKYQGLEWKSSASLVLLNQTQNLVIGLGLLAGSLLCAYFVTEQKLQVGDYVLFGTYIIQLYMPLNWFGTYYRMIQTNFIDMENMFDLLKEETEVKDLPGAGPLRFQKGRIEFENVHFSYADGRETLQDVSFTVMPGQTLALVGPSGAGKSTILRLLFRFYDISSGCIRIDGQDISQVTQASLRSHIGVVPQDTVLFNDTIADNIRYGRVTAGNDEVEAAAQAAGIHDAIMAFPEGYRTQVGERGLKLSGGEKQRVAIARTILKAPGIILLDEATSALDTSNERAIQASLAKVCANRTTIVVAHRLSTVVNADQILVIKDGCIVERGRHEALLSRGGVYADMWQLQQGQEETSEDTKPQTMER
A short description of assay [15]: promoters of myeloid differentiation in arrested cells, primary screen, cell-based, GFP/MAC1 double positive, flow cytometry, validation set (AID 588685;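 active = differentiation response of at least 50%, scaled between solvent and reference control, from cells with both markers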;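 also: compound exposure lasts four days before antibody staining and flow analysis; 0% = DMSO wells and 100% = 5 µM fulvestrant positive control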). The note with it: ER-HoxA9 marrow cells, stronger effect = higher value, normalized: vehicle 0, fulvestrant 100.
The nature of assay [16]: modulators of MEP2-GFP levels in yeast, primary screen, S. cerevisiae, multiplex flow cytometry (AID 1867;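 active = GFP response, as percent of the DMSO control, above the screen-wide mean plus 3 SD, about 139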;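 also: median GFP channel fluorescence of barcode-gated MEP2-GFP cells measured by flow cytometry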). The note with it: S. cerevisiae MEP2-GFP strain, 3 h, at 10 µM, stronger effect = higher value, 100% means same as DMSO wells.

Molecules are shown by their SMILES. Results filed as inconclusive are left out. Calls of active or inactive are those of the source.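 The calls were made as follows, unless noted: active = inhibition above the screen-wide mean plus 3 SD, about 51%; inactive = the rest.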

AP-2 complex subunit beta (Homo sapiens), sequence (P63010 whole entry, looked up, the tested form may be a part, one chain of several): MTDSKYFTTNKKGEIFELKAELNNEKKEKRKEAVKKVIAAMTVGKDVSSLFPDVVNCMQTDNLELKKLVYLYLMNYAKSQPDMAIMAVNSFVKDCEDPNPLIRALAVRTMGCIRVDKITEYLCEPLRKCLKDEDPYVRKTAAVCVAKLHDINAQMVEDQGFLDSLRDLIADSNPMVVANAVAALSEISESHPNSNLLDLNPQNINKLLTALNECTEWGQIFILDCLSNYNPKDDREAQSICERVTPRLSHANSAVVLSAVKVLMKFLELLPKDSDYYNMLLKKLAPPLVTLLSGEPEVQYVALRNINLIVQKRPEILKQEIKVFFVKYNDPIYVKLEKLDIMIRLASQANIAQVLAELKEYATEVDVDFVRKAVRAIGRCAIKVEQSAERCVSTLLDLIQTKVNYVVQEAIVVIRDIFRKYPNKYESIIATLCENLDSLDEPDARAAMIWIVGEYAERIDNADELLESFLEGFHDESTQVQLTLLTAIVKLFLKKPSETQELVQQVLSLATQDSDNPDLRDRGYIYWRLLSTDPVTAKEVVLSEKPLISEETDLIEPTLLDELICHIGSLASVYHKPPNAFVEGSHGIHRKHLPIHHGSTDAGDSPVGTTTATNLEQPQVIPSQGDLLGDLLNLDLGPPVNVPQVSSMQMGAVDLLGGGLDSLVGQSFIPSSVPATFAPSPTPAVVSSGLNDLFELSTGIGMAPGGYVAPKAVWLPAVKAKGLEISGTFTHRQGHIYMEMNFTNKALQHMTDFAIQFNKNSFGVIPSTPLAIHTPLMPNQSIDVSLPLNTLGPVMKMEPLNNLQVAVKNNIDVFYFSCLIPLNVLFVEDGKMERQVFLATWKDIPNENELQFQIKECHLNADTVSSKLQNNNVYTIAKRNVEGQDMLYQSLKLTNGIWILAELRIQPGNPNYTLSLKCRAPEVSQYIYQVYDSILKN
Beta-adrenergic receptor kinase 1 (Homo sapiens), sequence (P25098 whole entry, looked up): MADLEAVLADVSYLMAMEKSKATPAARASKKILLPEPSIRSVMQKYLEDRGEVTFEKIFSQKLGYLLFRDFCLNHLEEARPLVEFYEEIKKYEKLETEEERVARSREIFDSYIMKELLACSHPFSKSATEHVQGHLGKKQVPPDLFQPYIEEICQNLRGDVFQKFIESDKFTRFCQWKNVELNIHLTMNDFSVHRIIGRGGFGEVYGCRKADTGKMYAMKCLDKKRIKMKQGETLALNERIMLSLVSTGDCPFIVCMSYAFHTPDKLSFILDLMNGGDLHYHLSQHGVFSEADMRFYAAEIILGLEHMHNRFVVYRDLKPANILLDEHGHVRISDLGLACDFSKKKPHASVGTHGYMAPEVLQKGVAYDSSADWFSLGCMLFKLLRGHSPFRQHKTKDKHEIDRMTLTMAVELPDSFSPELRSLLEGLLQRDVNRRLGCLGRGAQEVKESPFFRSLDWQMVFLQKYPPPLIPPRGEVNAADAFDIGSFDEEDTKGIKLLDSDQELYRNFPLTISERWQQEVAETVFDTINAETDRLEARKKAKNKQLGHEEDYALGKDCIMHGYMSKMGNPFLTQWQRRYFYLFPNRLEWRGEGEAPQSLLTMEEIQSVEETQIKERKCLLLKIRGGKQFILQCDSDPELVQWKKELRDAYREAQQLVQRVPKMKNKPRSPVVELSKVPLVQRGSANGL

Take `O=P(O)(O)CP(=O)(O)O`: the percent of DMSO control GFP in [1] was 91.9% (inactive). Further, in assay [2], the percent response of DMSO control is 90.5% (inactive). In addition, in [3], the GFP response vs DMSO was 123% (inactive). In addition, in assay [4], the GFP response, % of DMSO was 122% (inactive). Moreover, the double positive events in assay [5] came to 61.8%. Also, the vesicle binding response in [5] is 178% (inactive). Also, the values for the inhibition in assay [6], in [10] and in assay [14] were 22.7% (inactive), -22.1% (inactive) and -3% (inactive), respectively. The superoxide response (% of plate) in [7] is 93% (inactive). For the same compound, the aptamer binding inhibition in [8] was 0% (inactive). Moreover, the response in assay [9] was -17.7% (inactive); in assay [11], -0.51% (inactive). Besides, the binding (% of control) in assay [12] is 101% (inactive). Besides, the efflux inhibition (fraction of control) in assay [13] is 0 (inactive). Moreover, in assay [15], the differentiation response is 28.5% (inactive).

For the compound `COc1ccc(C(=O)Nc2ccccc2C(=O)NCCCn2ccnc2)cc1`, in [1], the percent of DMSO control GFP is 91.3% (inactive). Moreover, the GFP response vs DMSO in assay [16] was 115% (inactive); in assay [3], 75.4% (inactive). The percent response of DMSO control in assay [2] is 93.9% (inactive). Further, in assay [5], the double positive events came to 59.2%. Besides, the vesicle binding response in [5] is 82.8% (inactive). Moreover, the inhibition in assay [6] is 1.61% (inactive); in [10] it was 7.74% (inactive); in [14], 12% (inactive). The superoxide response (% of plate) in assay [7] was 101% (inactive). Moreover, the aptamer binding inhibition in assay [8] was 5% (inactive). Also, the response in [9] is -7.51% (inactive); in [11] it was -1.7% (inactive). In addition, the binding (% of control) in assay [12] was 104% (inactive). In assay [13], the efflux inhibition (fraction of control) is 0.23 (inactive). The differentiation response in [15] was -4.91% (inactive).

Turning to `COc1ccc(CCN(C)CC(=O)Nc2cc(C)nc3ccccc23)cc1OC`, the percent of DMSO control GFP in assay [1] was 108% (inactive). In addition, the percent response of DMSO control in [2] was 104% (inactive). In [3], the GFP response vs DMSO was 94% (inactive). Further, the GFP response, % of DMSO in assay [4] is 94.9% (inactive). The double positive events in assay [5] was determined as 71.8%. Moreover, the vesicle binding response in [5] is 193% (inactive). The figures for the inhibition in assay [6], in assay [10] and in assay [14] were 10.5% (inactive), -0.03% (inactive) and 5% (inactive), respectively. The superoxide response (% of plate) in [7] was 103% (inactive). In addition, in [8], the aptamer binding inhibition is 1% (inactive). The response was 7.03% (inactive) in assay [9] and -0.15% (inactive) in assay [11]. Besides, in [12], the binding (% of control) is 96.8% (inactive). Also, the efflux inhibition (fraction of control) in [13] was 0.05 (inactive). For the same compound, in [15], the differentiation response is 5.6% (inactive).

Take `Cc1cccc(C)c1NS(=O)(=O)c1ccc(NC(=O)c2ccc(Cl)c([N+](=O)[O-])c2)cc1`: the percent of DMSO control GFP in [1] was 97.7% (inactive). For the same compound, the GFP response vs DMSO in [16] is 110% (inactive); in [3], 72.6% (inactive). In addition, the percent response of DMSO control in assay [2] is 116% (inactive). Moreover, in assay [5], the double positive events was 62.8%. The vesicle binding response in [5] is 163% (inactive). The inhibition is 9.37% (inactive) in assay [6], 4.81% (inactive) in assay [10] and 9% (inactive) in assay [14]. For the same compound, the superoxide response (% of plate) in assay [7] was 103% (inactive). Moreover, the aptamer binding inhibition in assay [8] is 0% (inactive). Besides, the response was -4.38% (inactive) in assay [9] and 13% (inactive) in assay [11]. For the same compound, in assay [12], the binding (% of control) is 100% (inactive). The efflux inhibition (fraction of control) in [13] was -0.2 (inactive). Further, the differentiation response in assay [15] is 13.1% (inactive).

Consider `COc1cc2c(cc1OC)C(Cc1ccc(O)cc1)N(C)CC2` (stereo not given), for which the percent of DMSO control GFP in assay [1] was 99% (inactive). Further, the GFP response vs DMSO in [16] is 127% (inactive); in [3] it was 80.9% (inactive). Besides, the percent response of DMSO control in assay [2] is 108% (inactive). This compound also returned a double positive events in assay [5] of 56%. Also, the vesicle binding response in assay [5] is 289% (inactive). For the same compound, the values for the inhibition in assay [6], in assay [10] and in assay [14] were 8.4% (inactive), 2.93% (inactive) and 8% (inactive), respectively. The superoxide response (% of plate) in [7] was 104% (inactive). The aptamer binding inhibition in [8] was 4% (inactive). The response in assay [9] is -6.53% (inactive); in [11], 0.76% (inactive). Besides, in [12], the binding (% of control) was 108% (inactive). For the same compound, the efflux inhibition (fraction of control) in assay [13] is 0.27 (inactive). Moreover, the differentiation response in assay [15] was 2.46% (inactive).
